Data reported in PubChem BioAssay (NCI).
Values joined by “and” are separate entries in the source; they are usually repeats but may differ in a detail not shown here. Equal values may be shown once. The panel holds about 79,000 compounds, 15% with a hit somewhere; the sample as a whole holds those more often. A number with no mark means an inactive call. Active and inactive are the calls of the source. Cut-off read from the data, not from the text of the source: active = growth inhibition above about 70%; inactive = the rest.

Legend:
[1] = NCI Yeast Anticancer Drug Screen. Data for the rad50 strain (AID 155);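 note: 0% = growth of vehicle-only cultures of the same strain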; conditions: S. cerevisiae rad50 strain growth inhibition, stronger effect = higher value; at 50.0 µM unless noted
How it was run: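 Compounds were tested on a yeast strain with an engineered DNA damage repair alteration; the reported value is growth inhibition normalised to vehicle treatment.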

[2] = NCI Yeast Anticancer Drug Screen. Data for the mec2-1 strain (AID 157); conditions: S. cerevisiae mec2-1 strain, stronger effect = higher value; at 50.0 µM unless noted
How it was run: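 Vehicle-treated cultures served as reference for growth inhibition of compound-exposed mec2-1 yeast.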

[3] = NCI Yeast Anticancer Drug Screen. Data for the sgs1 mgt1 strain (AID 161);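 note: 0% = growth of cultures given vehicle only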; conditions: S. cerevisiae sgs1 mgt1 strain, stronger effect = higher value; at 50.0 µM unless noted
How it was run: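 Read-out: growth inhibition vs vehicle controls. Cells: mutant yeast strain deficient in DNA damage repair.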

[4] = NCI Yeast Anticancer Drug Screen. Data for the cln2 rad14 strain (AID 165);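 note: 0% = growth equal to vehicle treated cultures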; conditions: S. cerevisiae cln2 rad14 strain, stronger effect = higher value; at 50.0 µM unless noted
How it was run: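 Each compound was tested on cln2 rad14 yeast. Inhibition of growth was calculated against vehicle-exposed controls.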

[5] = NCI Yeast Anticancer Drug Screen. Data for the bub3 strain (AID 167); conditions: S. cerevisiae bub3 mutant strain, stronger effect = higher value; at 50.0 µM unless noted
How it was run: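 Growth of a checkpoint-deficient yeast mutant is measured after compound exposure. Values represent inhibition relative to vehicle.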

[6] = NCI Yeast Anticancer Drug Screen. Data for the mlh1 rad18 strain (AID 175); conditions: S. cerevisiae mlh1 rad18 strain growth inhibition, stronger effect = higher value; at 50.0 µM unless noted
How it was run: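 Vehicle-treated cultures served as the reference for growth inhibition in a yeast strain carrying DNA damage repair alterations exposed to each compound.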

Row | SMILES | growth inhibition [1] | growth inhibition [2] | growth inhibition [3] | growth inhibition [4] | growth inhibition [5] | growth inhibition [6]
1 | Cc1ccc(S(=O)(=O)ONNc2nccc3ccccc23)cc1 | 16.9% | 7.05% | 1.55% | -16.8% | 1.15% | 19.4%
2 | CC1=C(C#N)C(=C(C#N)C#N)OC1(C)Cc1ccccc1 (centres undefined) | 8.25% | 6.35% | 24.6% | 8.55% | 2.85% | 33.1%
3 | CN1C(=O)CCC1c1nc2ccccc2[nH]1 (centres undefined) | 0.15% | 9.95% | -3.05% | -17.9% | 6.45% | 20.4%
4 | CCOc1ccc([N+](=O)[O-])cc1[N+](=O)[O-] | 43.3% | 2.1% | -11.3% | -55.5% | -25.6% | -2.6%
5 | COC1OC(CO)C(O)C1OS(C)(=O)=O (centres undefined) | -11.7% | -4.25% | -10.3% | -1.2% | -4.45% | -8.3%
6 | CC1(C)C2=CC3(C)N(CN2c2ccccc21)c1ccccc1C3(C)C (centres undefined) | 17.1% | 24.4% | 18.8% | 7% | 12.9% | 15.9%
7 | O=[N+]([O-])c1cc(COc2ccc(Cl)c(Cl)c2)ccc1Cl | 1.8% | 30.3% | 38.5% | -0.95% | 46.4% | 35.8%
8 | C/C(=N\NC(=O)c1ccncc1)c1cc(Cl)ccc1Cl | 2.9% | 5.4% | 4.65% | 8.15% | 0.35% | 8.7%
9 | COC1OC(COC(=O)NCCCCC(=O)C(F)(F)F)C(O)C(O)C1O (centres undefined) | 3.6% | 22.6% | -0.5% | 29.9% | 28.2% | 11.6%
10 | O=C(CSS(=O)(=O)O)Nc1ccccc1 | 17.6% | -0.65% | 7.5% | 14.6% | 9.65% | -8.05%
11 | O=C1CCC(=O)N1N1C(=O)CCC1=O | -9.65% | -24.2% | -10.4% | 7.05% | -23.2% | 3.35%
12 | C/C(=N\NC(N)=O)c1ccc(Br)c2ccccc12 | -19.1% | 12.9% | -3.35% | 4.05% | 1.05% | -1.2%
13 | CC1=CCCC2C(C=O)(C1)CC(C)C2(CO)CC/C(=C/CO)CO (centres undefined) | 3.8% | 4.05% | -5.5% | 32.8% | -3.4% | -5.7%
14 | Cc1cccc2c(N3CCN(c4ccccc4)CC3)c3c(nc12)CCCCC3 | 11.4% | -22.7% | -12.3% | -3.05% | 3.2% | -2.7%
15 | Fc1cccc2c(SCc3ccc(Cl)cc3Cl)cnnc12 | -0.9% | -1.25% | 3.25% | -44.5% | 13.8% | 2.85%
16 | CC1C(C)(C)C23CC12C1(OCCO1)C3Br (centres undefined) | -11.4% | -4.4% | -6.6% | 14.6% | 10.8% | 25.4%
17 | COC(=O)C1(C)CCCC2(C)c3cc(OC)ccc3C(=O)CC12 (centres undefined) | 24.4% | 12.7% | 28% | 5.95% | 19.6% | 21.7%
18 | Cc1ccc(NC(=S)N2CCCC(C)C2)cc1C (centres undefined) | -1.15% | -9.85% | 6.15% | -7.3% | 6.15% | -23.6%
19 | CNS(=O)(=O)c1ccc(C)c(C)c1 | -0.5% | -13.9% | 4.4% | -10.7% | 23.1% | 12.7%
20 | O=C(O)CC(C(=O)O)C(Cc1ccccc1)c1ccccc1 (centres undefined) | -10.2% and 22.4% | -4.25% and 10.9% | 0.35% and 10.1% | -0.05% and 5.95% | -1.6% and 10.1% | -3.15% and -6.55%

Row | SMILES | growth inhibition [1] | growth inhibition [2] | growth inhibition [3] | growth inhibition [4] | growth inhibition [5] | growth inhibition [6]
21 | CCOP(=O)(OCC)/C(=C\n1c(=S)[nH]c2cc(C)ccc21)C(=O)OC | -34.1% | -27.7% | 13.3% | -4.4% | -2.5% | 31.3%
22 | CC(C)=CCCC(C)CCO (centres undefined) | -5.1% | -4.75% | -15.4% | 16.4% | -16.6% | 3.25%
23 | CC(C)=CC(=O)O | 3.2% | -3.3% | -9.3% | 20.3% | 2.1% | 7.9%
24 | COC1COCOC1C(OC)C1OCOCC1OC (centres undefined) | -2.25% | -12.2% | -8.15% | -46.3% | -4.25% | -2.8%
25 | O=C1c2ccccc2C(=O)N1CCCCCCS(=O)(=O)Cl | 13.7% | 10.9% | -2.75% | -16.9% | -7.35% | 0.55%
26 | Cc1cccc(Nc2nc(C)nc3[nH]cc(-c4ccccc4)c23)c1 | -14.7% | -12.6% | -10.9% | -53.2% | -15.5% | -7.95%
27 | c1ccc(N=C(Nc2ccccn2)Nc2ccccn2)nc1 | 5.15% | -7.2% | 1.1% | -34% | -14.7% | -25.1%
28 | CC1=NN(C(=O)Nc2ccc(Cl)cc2)C(=O)C2CCC(=O)N12 (centres undefined) | 2.6% | 0.6% | 1.1% | 2.7% | -0.45% | 27%
29 | OCCN1CCN=C1Cc1ccccc1 | 4.75% | 11.9% | 8.05% | 14.2% | -2.1% | 29.4%
30 | Cc1ccc(C(=O)c2ccc([N+](=O)[O-])cc2)cc1 | -21.1% | -20.4% | -34.5% | -50% | 8.3% | -41.1%
31 | C[n+]1c(SCC(=O)O)sc2ccccc21 | -28.8% and 1.2% | -46.3% and 10.1% | 3.7% and 19.6% | 14.9% and 6.5% | -26.6% and 34.2% | 5.7% and 22.9%
32 | O=C1CN(Cc2ccc3c(c2)OCO3)NO1 | 15.3% | -1.25% | -17.4% | -4.5% | -9.35% | -26.5%
33 | Cc1c(SC(Cl)(Cl)Cl)cc([N+](=O)[O-])c(N(C)C)c1[N+](=O)[O-] | 13.5% | 24.9% | 34.6% | -43.9% | 6.45% | 10%
34 | CC1=Cc2cccc(C)c2C(=O)C1=O | 93.6% (active) | 95.2% (active) | 94.5% (active) | 92.8% (active) | 93.8% (active) | 93.2% (active)
35 | COc1cc2c(c(OC)c1OC)-c1ccc(OC)c(=O)cc1[C@@H](NC=O)CC2 | -11% | -14.5% | -22.9% | 4.15% | -8.05% | -29.8%
36 | OCCNc1cccc2ccccc12 | 31.6% | -4.15% | 35.2% | 18.9% | 8.8% | 37.4%
37 | CC(/C(=N/O)c1ccccc1)N1C(=O)c2ccccc2C1=O (centres undefined) | -31.1% | -12.9% | -4.5% | -27.1% | -3.95% | 5.7%
38 | N=C(N)C1CN(CC=O)C(=O)NC1=O (centres undefined) | -11.7% | 11.1% | -2.65% | 24.9% | -4.15% | 11.8%
39 | NC1CC(c2ccccc2)NC(c2ccccc2)C1 (centres undefined) | 10.7% | -2.9% | -4.8% | -8.5% | -14.8% | 16.2%
